Values joined by “and” are separate entries in the source; they are usually repeats but may differ in a detail not shown here. Identical values can stand only once. Results filed as inconclusive are left out. Some compounds were tested as several samples or in several runs, with calls that do not always agree. Active and inactive are the calls of the source. Unless noted, calls follow the shape of the full dose curve.
test system: not listed separately; test: qHTS assay to identify small molecule antagonists of the thyroid receptor (TR) signaling pathway (AID 743065; active = well fitted inhibition curve with a large enough effect in the repeat runs; also: nearly all actives have a fitted effect of over 55% in size); details: GH3.TRE-Luc, T3-stimulated luciferase inhibition, 23.5 h; series mostly up to 70.3 µM; activity, negative = inhibition: at the top concentration
Outline: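 GH3.TRE-Luc rat pituitary cells carrying two TR response elements driving luciferase were plated for 4 h, given compound plus 1 nM T3 (final), and incubated 23.5 h at 37 C. ONE-Glo luminescence measured reporter inhibition; CellTiter-Fluor fluorescence tracked cytotoxicity.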
% is scaled to controls: 0 for no effect and ±100 for the full control effect.

Q: For `C[C@H]1O[C@@H](O[C@H]2CC[C@@]3(C)[C@H](CC[C@@H]4[C@@H]3C[C@@H](O)[C@]3(C)[C@@H](C5=CC(=O)OC5)CC[C@]43O)C2)C[C@H](O)[C@@H]1O[C@H]1C[C@H](O)[C@H](O[C@H]2C[C@H](O)[C@H](O[C@@H]3O[C@H](CO)[C@@H](O)[C@H](O)[C@H]3O)[C@@H](C)O2)[C@@H](C)O1`, which “activity, negative = inhibition” value is on record?
A: Its value is 7.42% (inactive).

Q: With `Oc1ccc(Cl)c2c1CCC2` as the compound, how does the “activity, negative = inhibition” value read?
A: The value was 3.35% (inactive).

Q: For `N[C@H](CO)C(=O)O`, which “activity, negative = inhibition” value is on record?
A: The value was 14.2% (inactive).

Q: Which “activity, negative = inhibition” value does the source give for `CC1(C)S[C@@H]2[C@H](NC(=O)[C@H](N)c3ccc(O)cc3)C(=O)N2[C@H]1C(=O)O` here?
A: The value was 9.57% (inactive).

test system: thyroid hormone receptor (rat, GH3 cells); test: qHTS assay to identify small molecule agonists of the thyroid receptor (TR) signaling pathway (AID 743066); details: GH3.TRE-Luc cells, TR agonist luciferase, 24 h; series mostly up to 83.9 µM; activation: at the top concentration; also: potency is read from the fitted curve at half-maximal effect

Q: Which Potency does the source give for `CC1(C)C[C@@H]1C(=O)N/C(=C\CCCCSC[C@H](N)C(=O)O)C(=O)O` here?
A: The Potency was “inactive”.

Q: For `Cc1cc(-c2ccc(N=Nc3ccc4c(S(=O)(=O)O)cc(S(=O)(=O)O)c(N)c4c3O)c(C)c2)ccc1N=Nc1ccc2c(S(=O)(=O)O)cc(S(=O)(=O)O)c(N)c2c1O`, which Potency is on record?
A: Its Potency is “inactive”.

Q: Which “activation” value does the source give for `Clc1nc(C(Cl)(Cl)Cl)c(Cl)c(Cl)c1Cl` here?
A: The value was -1.03% (inactive).

Q: Which “activation” value does the source give for `O=C1c2ccccc2C(=O)C1c1ccc(F)cc1` here?
A: Its value is -0.0568% (inactive).

Q: Which “activation” value does the source give for `CC(=O)OCC(=O)[C@@]1(O)CC[C@H]2[C@@H]3C[C@H](C)C4=CC(=O)C=C[C@]4(C)[C@H]3[C@@H](O)C[C@@]21C` here?
A: The value was -0.671% (inactive).

Q: Which “activation” value does the source give for `CC(C)c1ccc2sc3ccccc3c(=O)c2c1` here?
A: The value was -7.52% (inactive).

Q: With `CC(=O)Oc1cc(C(F)(F)F)ccc1C(=O)O` as the compound, how does the “activation” value read?
A: The value was 0.964% [at 39.4 µM] (inactive).

Q: Which “activation” value does the source give for `N[C@H](C(=O)O)[C@@H]1CC(Cl)=NO1` here?
A: Its value is -4.27% (inactive).

Q: For `NCc1cccc(C2CCN(C(=O)c3ccc(C#Cc4ccccc4F)o3)CC2)c1`, which “activation” value is on record?
A: Its value is -8.79% (inactive).

Q: Which “activation” value does the source give for `CC1CCCCN1CCCOC(=O)c1ccccc1` (stereo unspecified) here?
A: The value was 0.5% (inactive).

Q: Which “activation” value does the source give for `O=C1CCC(c2ccc(-n3ccnc3)cc2)=NN1` here?
A: Its value is 0.584% (inactive).

Q: With `COc1cc(/C=C/C(=O)CC(=O)/C=C/c2ccc(O)c(OC)c2)ccc1O` as the compound, how does the Potency read?
A: The Potency was “inactive”.

Q: For `CSCC[C@H](NC(=O)[C@H](Cc1ccc(OS(=O)(=O)O)cc1)NC(=O)[C@@H](N)CC(=O)O)C(=O)NCC(=O)N[C@@H](Cc1c[nH]c2ccccc12)C(=O)N[C@@H](CCSC)C(=O)N[C@@H](CC(=O)O)C(=O)N[C@@H](Cc1ccccc1)C(N)=O`, which Potency is on record?
A: Its Potency is “inactive and 11.9 µM (active)”.

Q: For `O=C1OC(=O)c2cc(-c3ccc4c(c3)C(=O)OC4=O)ccc21`, which “activation” value is on record?
A: The value was 0.0109% (inactive).

Q: For `CCOc1ccc([N+](=O)[O-])cc1`, which “activation” value is on record?
A: Its value is -9.31% [at 95.2 µM] (inactive).

Q: For `C=N[C@@H](C(=O)N[C@@H]1C(=O)N2[C@@H]1SC(C)(C)[C@@H]2C(=O)O)c1ccccc1`, which “activation” value is on record?
A: Its value is 1.13% (inactive).

Q: Which “activation” value does the source give for `CN(C)CCc1c[nH]c2ccc(Cn3cncn3)cc12` here?
A: The value was 0.527% (inactive).

Q: For `FC(F)(F)COCC(F)(F)F`, which “activation” value is on record?
A: The value was 2.32% (inactive).

Q: With `CCCCCCCCCC[N+](C)(CCCCCCCCCC)CCC[Si](OC)(OC)OC` as the compound, how does the “activation” value read?
A: The value was 0.612% (inactive).

Q: With `N[C@@H](Cc1ccc(O)c(O)c1)C(=O)O` as the compound, how does the “activation” value read?
A: Its value is 0.329% (inactive).

Q: With `C[C@@H]1C[C@H]2[C@@H]3C[C@H](F)C4=CC(=O)C=C[C@]4(C)[C@@]3(Cl)[C@@H](O)C[C@]2(C)[C@H]1C(=O)COC(=O)C(C)(C)C` as the compound, how does the “activation” value read?
A: Its value is -1.02% (inactive).

Q: For `CC(Cc1ccc(O)c(O)c1)C(C)Cc1ccc(O)c(O)c1` (stereo unspecified), which “activation” value is on record?
A: Its value is -10.2% (inactive).

Q: For `O=C1OC(O)C(C(Cl)Cl)=C1Cl` (stereo unspecified), which “activation” value is on record?
A: The value was -9.62% [at 95.2 µM] (inactive).

Q: With `NC(N)=NCCCCN=C(N)N` as the compound, how does the “activation” value read?
A: Its value is 1.98% (inactive).

Q: With `NC(=O)CC[C@@H]1NC(=O)[C@H](Cc2ccccc2)NC(=O)[C@H](Cc2ccc(O)cc2)NC(=O)[C@@H](N)CSSC[C@@H](C(=O)N2CCC[C@H]2C(=O)N[C@@H](CCCN=C(N)N)C(=O)NCC(N)=O)NC(=O)[C@H](CC(N)=O)NC1=O` as the compound, how does the Potency read?
A: Its Potency is “inactive”.

Q: Which Potency does the source give for `Cc1c(N)nc([C@H](CC(N)=O)NC[C@H](N)C(N)=O)nc1C(=O)N[C@H](C(=O)N[C@H](C)[C@@H](O)[C@H](C)C(=O)N[C@H](C(=O)NCCc1nc(-c2nc(C(=O)NCCCCN=C(N)N)cs2)cs1)[C@@H](C)O)[C@@H](O[C@@H]1O[C@@H](CO)[C@@H](O)[C@H](O)[C@@H]1O[C@H]1O[C@H](CO)[C@@H](O)[C@H](OC(N)=O)[C@@H]1O)c1cnc[nH]1` here?
A: The Potency was “inactive”.

Q: With `CC[C@@H](C(=O)[C@@H](C)[C@@H](O)[C@H](C)CCc1ccc(C)c(O)c1C(=O)O)[C@H]1O[C@](CC)([C@H]2CC[C@](O)(CC)[C@H](C)O2)C[C@@H]1C` as the compound, how does the “activation” value read?
A: The value was -7.12% (inactive).

Q: Which “activation” value does the source give for `CCC(NC(C)C)C(O)c1ccc(O)c(O)c1` (stereo unspecified) here?
A: The value was 0.481% (inactive).

Q: Which “activation” value does the source give for `CCCCCCOC(=O)c1cccnc1` here?
A: The value was 0.195% (inactive).

Q: With `CC(C)C[C@H](NC(=O)[C@@H](COC(C)(C)C)NC(=O)[C@H](Cc1ccc(O)cc1)NC(=O)[C@H](CO)NC(=O)[C@H](Cc1c[nH]c2ccccc12)NC(=O)[C@H](Cc1cnc[nH]1)NC(=O)[C@@H]1CCC(=O)N1)C(=O)N[C@@H](CCCN=C(N)N)C(=O)N1CCC[C@H]1C(=O)NNC(N)=O` as the compound, how does the Potency read?
A: The Potency was “inactive”.

Q: Which “activation” value does the source give for `CC(=O)OCC1=C(C(=O)O)N2C(=O)[C@@H](NC(=O)Cc3ccccc3)[C@H]2SC1` here?
A: The value was 1.51% (inactive).

Q: For `NS(=O)(=O)c1cc(Cl)c(Cl)c(S(N)(=O)=O)c1`, which “activation” value is on record?
A: The value was 0.431% [at 39.4 µM] (inactive).

Q: Which “activation” value does the source give for `O=c1[nH]c(=O)n([C@H]2C[C@H](O)[C@@H](CO)O2)cc1/C=C/Br` here?
A: The value was 0.496% (inactive).

Q: Which “activation” value does the source give for `C[C@H]1O[C@@H](O[C@H]2CC[C@@]3(C)[C@H](CC[C@@H]4[C@@H]3C[C@@H](O)[C@]3(C)[C@@H](C5=CC(=O)OC5)CC[C@]43O)C2)C[C@H](O)[C@@H]1O[C@H]1C[C@H](O)[C@H](O[C@H]2C[C@H](O)[C@H](O[C@@H]3O[C@H](CO)[C@@H](O)[C@H](O)[C@H]3O)[C@@H](C)O2)[C@@H](C)O1` here?
A: Its value is 0.19% (inactive).

Q: With `Oc1ccc(Cl)c2c1CCC2` as the compound, how does the “activation” value read?
A: Its value is -0.427% (inactive).

Q: Which “activation” value does the source give for `N[C@H](CO)C(=O)O` here?
A: The value was 0.685% (inactive).

Q: Which “activation” value does the source give for `CC1(C)S[C@@H]2[C@H](NC(=O)[C@H](N)c3ccc(O)cc3)C(=O)N2[C@H]1C(=O)O` here?
A: Its value is 0.635% (inactive).

— PubChem BioAssay (Tox21)
